ELG1 genotox: inducers of genotoxicity in HEK293T ELG1-luciferase cells; HEK293T ELG1-luciferase reporter, luminescence, 16 h; Potency, µM (series often up to 46 µM), inactives show at the top dose activity change, positive = activation, actives largely listed as activators; actives 1.3% (n = 330,000); AID 504466; further: % of control where 0% means no effect; nearly all actives have a fitted effect of over 60% in size
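Cells (2,000/well) expressing the ELG1-luciferase fusion are dosed by pin tool and kept 16 hr at 37 °C, 5% CO2. Signal comes from ONE-Glo luciferase reagent after 30 min at room temperature.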
Rab9 promoter act: activates the Rab9 promoter. AID 485297. Potency, µM (top dose mostly 9.22 µM), inactives show at the highest dose activation, negative = inhibition, most hits filed as activators. Huh7 Rab9 promoter-luciferase reporter, luminescence, 24 h. actives 2.8% (n = 320,000); further: % of control where 0% means no effect; nearly all actives have a fitted effect of over 60% in size
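Measured in stably transfected Huh7 cells bearing a Rab9 promoter–luciferase construct: 24 h compound treatment at 37 °C, followed by luminescence detection.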
SMN2 splice up: enhancers of SMN2 splice variant expression; Potency, µM (top dose mostly 46.1 µM), inactives show top-dose activity change, positive = activation, actives largely listed as activators; actives 2.8% (n = 210,000); HEK293 SMN2-luciferase splicing reporter, luminescence, 30-36 h; further: % of control where 0% means no effect; nearly all actives have a fitted effect of over 55% in size
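qHTS luciferase splicing reporter: luminescence rises when SMN2 exon 7 is included in transfected HEK293 cells. Compound exposure lasted 30-36 h at 37C, with 4.5 mM final sodium butyrate as control, followed by a ONE-Glo read.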
ELG1 DNA repair: inhibitors of ELG1-dependent DNA repair in HEK293T cells. actives 2.3% (n = 330,000). Potency, µM (top dose mostly 46.1 µM), for inactives: top-dose activity change, negative = inhibition, hits mostly inhibitors. HEK293T ELG1-luciferase reporter, luminescence, 16 h; DNA damage induced by 5-fluorouridine; further: on the % scale 0 is the no-effect control and ±100 the full control effect; nearly all actives have a fitted effect of over 55% in size
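HEK293T cells expressing luciferase-tagged ELG1 (2,000/well) received 5-Fluorouridine plus compound or DMSO for 16 hr at 37 °C. Luciferase was read by ONE-Glo luminescence after 30 min at room temperature.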
FLuc counter: firefly luciferase modulation, counter-screen for miR-21 project; actives 6.9% (n = 360,000); P08659; purified FLuc, Km substrates, luminescence inhibition; Potency, µM (highest dose often 57.5 µM), for the others: top-dose activity change, negative = inhibition, actives largely listed as inhibitors;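 further: plate controls were vehicle for no effect and reference inhibitor for full effect; nearly all actives have a fitted effect of over 55% in size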
Target sequence (P08659 whole entry, looked up): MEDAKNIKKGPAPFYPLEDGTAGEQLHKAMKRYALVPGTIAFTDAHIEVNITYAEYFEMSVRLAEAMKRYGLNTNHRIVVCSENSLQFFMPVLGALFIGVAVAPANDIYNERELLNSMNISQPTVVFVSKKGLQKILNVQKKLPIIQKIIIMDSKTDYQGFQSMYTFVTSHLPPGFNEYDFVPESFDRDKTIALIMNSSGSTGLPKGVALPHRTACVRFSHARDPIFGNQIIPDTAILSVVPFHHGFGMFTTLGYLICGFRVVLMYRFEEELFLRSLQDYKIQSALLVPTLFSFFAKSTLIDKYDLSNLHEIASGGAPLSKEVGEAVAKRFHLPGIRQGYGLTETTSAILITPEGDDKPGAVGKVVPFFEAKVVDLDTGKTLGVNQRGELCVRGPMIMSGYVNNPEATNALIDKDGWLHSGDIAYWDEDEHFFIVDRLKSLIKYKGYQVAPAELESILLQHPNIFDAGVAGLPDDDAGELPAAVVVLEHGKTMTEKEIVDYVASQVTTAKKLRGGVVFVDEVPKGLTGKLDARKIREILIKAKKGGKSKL
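Biochemical qHTS of compounds, final roughly 60 µM downward over six points, against 10 nM purified firefly luciferase using Km concentrations of substrates (10 uM D-luciferin, 10 uM ATP) in Tris acetate pH 7.5 buffer; luminescence output.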
NPC1 promoter act: NPC1 promoter activation. Huh7 NPC1 promoter luciferase reporter, 24 h. Potency, µM (highest dose often 9.22 µM), inactives show top-dose activation, actives largely listed as activators. actives 2.4% (n = 320,000). AID 485313; further: % of control where 0% means no effect; nearly all actives have a fitted effect of over 60% in size
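In 1536-well qHTS, Huh7 cells harboring an NPC1 promoter–luciferase construct received compound for 24 h; activation was quantified by luminescence following luciferase reagent addition.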
Active calls of the source: *. Sampled rows, rich in hits. Any-hit rate of the full collection: about 9.2%. The call rests on the fitted dose curve; in most records, active means well fitted curve in the direction sought with a large enough effect; inconclusive means small, poorly fitted or top-dose-only effect, or another doubt; inactive means no such curve, though single readings can be large; an effect the other way counts as inactive or inconclusive. Potency means the concentration at half of the fitted maximal effect.

`COc1ccc(-c2csc(NC(=O)CSCc3c(C)noc3C)n2)cc1OC` gave ELG1 genotox -12.9%, Rab9 promoter act 11.5%, ELG1 DNA repair 11.6µM*, FLuc counter -8.1% and NPC1 promoter act 0.4%.
`Cc1cc(N/N=C/c2cccc(Cl)c2)nc(-n2nc(C)cc2C)n1` gave ELG1 genotox -10.9%, Rab9 promoter act -1.3%, ELG1 DNA repair 16.4µM*, FLuc counter -19.1% and NPC1 promoter act 0.9%.
Cc1ccccc1C(=O)Nc1sc2c(c1C(=O)NCc1ccco1)CCC(C(C)(C)C)C2 (stereo not given) was read as SMN2 splice up -1.8% and FLuc counter -2.8%.
`Cc1ccc(/C=N/N=C2\SCC(=O)N2CC2CC2)cc1` gave ELG1 genotox 1.6%, Rab9 promoter act -3.2%, ELG1 DNA repair 6.2%, FLuc counter inconclusive and NPC1 promoter act -4.8%.
For Cn1cc(Br)c(C(=O)N/N=C/c2cc3ccccc3nc2Cl)n1 the results were ELG1 genotox 0.9%, Rab9 promoter act 20.4%, ELG1 DNA repair 7.2%, FLuc counter inconclusive and NPC1 promoter act inconclusive.
Screening Cc1noc(C)c1C(=O)Nc1sc2c(c1C(N)=O)CCCCC2 returned ELG1 genotox -0.8%, Rab9 promoter act -4.7%, SMN2 splice up 3.2%, ELG1 DNA repair inconclusive, FLuc counter inconclusive and NPC1 promoter act 9.7%.
Screening CCn1cc(C(=O)NCc2ccco2)c(=O)c2cc(S(=O)(=O)N3CCC(C)CC3)ccc21 returned ELG1 genotox -7.0%, Rab9 promoter act -1.0%, SMN2 splice up -16.3%, ELG1 DNA repair 10.3µM*, FLuc counter -2.9% and NPC1 promoter act -2.3%.
Screening COc1ccccc1N1CCN(C(=O)CNC(=O)c2ccc(Cl)cc2Cl)CC1 returned ELG1 genotox -14.3%, Rab9 promoter act 16.4%, ELG1 DNA repair inconclusive, FLuc counter 23.9µM* and NPC1 promoter act 16.7%.
`O=C(NC1CCCCCC1)C(=O)NC1CC1` gave ELG1 genotox 1.2%, Rab9 promoter act 15.5%, ELG1 DNA repair 18.8%, FLuc counter -8.4% and NPC1 promoter act 12.5%.
`COCCn1c(C)cc(C2=NNC(=Nc3ccc(Cl)cc3Cl)SC2)c1C` gave ELG1 genotox -0.8%, Rab9 promoter act 2.6%, SMN2 splice up -30.8%, ELG1 DNA repair -0.1%, FLuc counter inconclusive and NPC1 promoter act 1.5%.
`c1csc(-c2ncc3ccccn23)c1` gave ELG1 genotox inconclusive, Rab9 promoter act 21.6%, SMN2 splice up 23.1%, ELG1 DNA repair inconclusive, FLuc counter inconclusive and NPC1 promoter act 20.6%.
`CCOC(=O)N1CCN(Cc2nc(-c3cccs3)no2)CC1` gave ELG1 genotox 8.7%, Rab9 promoter act 28.8%, ELG1 DNA repair inconclusive, FLuc counter -9.5% and NPC1 promoter act 15.5%.
ClC1(Cl)CC1CSc1nc2ccccc2[nH]1 (stereo not given) was read as ELG1 genotox 17.4%, Rab9 promoter act inconclusive, SMN2 splice up inconclusive, ELG1 DNA repair inconclusive, FLuc counter 16.9µM* and NPC1 promoter act inconclusive.
Cc1nn(-c2ccccc2)c(C)c1NC(=O)COC(=O)c1ccccc1OC(F)F was read as ELG1 genotox 5.7%, Rab9 promoter act 14.0%, ELG1 DNA repair inconclusive, FLuc counter 0.0% and NPC1 promoter act 1.8%.
`S=C(N/N=C/c1ccccc1)N1CCOCC1` gave ELG1 genotox 2.1%, Rab9 promoter act -3.8%, SMN2 splice up 0.5%, ELG1 DNA repair inconclusive, FLuc counter 23.9µM* and NPC1 promoter act 12.3%.
For O=C(Nc1cc2c(cc1Br)OCCCO2)c1ccccc1 the results were ELG1 genotox inconclusive, Rab9 promoter act 3.98µM*, SMN2 splice up 15.8µM*, ELG1 DNA repair inconclusive, FLuc counter 13.5µM* and NPC1 promoter act 3.55µM*.
Screening CN(C)c1cccc(C(=O)Nc2ccc3nc4n(c(=O)c3c2)CCCCC4)c1 returned ELG1 genotox 9.8%, Rab9 promoter act 25.4%, SMN2 splice up -1.9%, ELG1 DNA repair -27.9%, FLuc counter 13.5µM* and NPC1 promoter act 8.0%.
`COc1ccc(CCNC(=O)Cc2c(C)c3cc4c(C(C)(C)C)coc4c(C)c3oc2=O)cc1OC` gave SMN2 splice up -1.4% and FLuc counter -9.3%.
Screening C[C@@H]1C=C(C(=O)O)O[C@H](OCc2ccc(CO)cc2)C1 returned ELG1 genotox 4.2%, Rab9 promoter act 1.7%, ELG1 DNA repair 14.7%, FLuc counter -1.1% and NPC1 promoter act -2.6%.
CCc1ccc2nc(/N=C(\N)NC(=O)c3ccccc3)nc(C)c2c1 was read as ELG1 genotox 3.7%, Rab9 promoter act inconclusive, ELG1 DNA repair -3.0%, FLuc counter 6.01µM* and NPC1 promoter act 22.7%.
For CC(C)[C@@H](CC(=O)N[C@@H]1CCCC[C@H]1C(=O)N[C@H](CC(=O)N[C@@H](CCC(=O)O)CC(=O)O)Cc1ccccc1)NC(=O)C[C@H](CO)NC(=O)[C@@H]1CNCC[C@H]1N the results were SMN2 splice up 17.7%.
CN(Cc1ccon1)C(=O)c1ccc2nc(Cc3cccc(Cl)c3)oc2c1 was read as ELG1 genotox 0.2%, Rab9 promoter act -7.9%, ELG1 DNA repair 12.5%, FLuc counter 4.1% and NPC1 promoter act 5.5%.
CN(C)C(=O)CN1C(=O)NC(c2ccccc2)(c2ccccc2)C1=O was read as ELG1 genotox 10.2%, Rab9 promoter act 1.4%, ELG1 DNA repair -6.8%, FLuc counter -1.9% and NPC1 promoter act -0.1%.
CCOc1ccc(C(=O)CCCC(=O)c2ccc(OCC)cc2)cc1 was read as ELG1 genotox inconclusive, Rab9 promoter act 18.6%, ELG1 DNA repair inconclusive, FLuc counter 6.75µM* and NPC1 promoter act inconclusive.
For O=C(Nc1cccc(-c2csc(Nc3ccc(Cl)cc3)n2)c1)c1cccc(C(F)(F)F)c1 the results were ELG1 genotox -16.2%, Rab9 promoter act -9.6%, ELG1 DNA repair 9.2µM*, FLuc counter -12.3% and NPC1 promoter act -7.7%.
Screening COCCc1nc2ccc(C(=O)N(C)Cc3cccc(-n4cccn4)c3)cc2o1 returned ELG1 genotox inconclusive, Rab9 promoter act 2.82µM*, ELG1 DNA repair inconclusive, FLuc counter 21.3µM* and NPC1 promoter act 2.82µM*.
`NC(=O)[C@@H]1CC2(CC(c3cccc(NC(=O)COc4ccc(Cl)cc4)c3)=NO2)CN1C(=O)c1ccccc1` (stereo not given in full) gave ELG1 genotox -5.4%, Rab9 promoter act 0.2%, ELG1 DNA repair -10.5%, FLuc counter 15.1µM* and NPC1 promoter act 0.0%.
